High-throughput results deposited in PubChem by National Center for Advancing Translational Sciences (NCATS).
Tau ThT inhib: inhibitors of human tau fibril formation, thioflavin T binding. P10636. recombinant tau K18 P301L, heparin-induced fibrillization, ThT fluorescence. Potency, µM (top dose mostly 57.4 µM), usual class: inhibitors. 270,000 compounds, 2.1% hits; further: nearly all actives have a fitted effect of over 55% in size
Target sequence (P10636 561-689 P618L limits assumed): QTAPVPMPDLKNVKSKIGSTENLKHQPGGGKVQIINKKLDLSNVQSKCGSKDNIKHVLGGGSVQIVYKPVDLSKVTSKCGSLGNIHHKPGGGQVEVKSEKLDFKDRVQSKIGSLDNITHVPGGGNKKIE
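Heparin-induced fibrillization of the P301L-mutant K18 repeat-domain fragment of human tau was followed by ThT binding in quantitative high-throughput format.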
Coupling enz: coupling enzyme interference in Giardia aldolase counter-screen. AID 2472. 290,000 compounds, 0.67% hits. coupling enzyme system counterscreen, AmpLite Red fluorescence. activity change, negative = inhibition, % at 58.2 µM, hits read low; in the data active means activity change below about -30%
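Fluorescence at 525 nm excitation and 598 nm emission measured inhibition of the coupled detection system without aldolase. Compounds (at 57.5 uM final) were preincubated 10 min at room temperature with coupling enzyme reagent before a 20 min substrate/AmpLite Red step.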
Tau fibril FP: tau fibrillization inhibition (FP). P10636. K18 P301L tau heparin fibrillization, Alexa594 FP, 6 h. Potency, µM (highest dose often 57.7 µM), usual class: inhibitors. 280,000 compounds, 0.39% hits. AID 1468; further: nearly all actives have a fitted effect of over 55% in size
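Quantitative HTS format: compounds meet 15 uM recombinant K18 P301L tau and Alexa 594-tau tracer in 100 mM sodium acetate pH 7; 20 uM heparin triggers fibrillization at 37 C over 6 hr; FP gives the signal.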
Tau fluor cs: counter-screen for tau fibril formation inhibitors | tau K18 P301L Alexa594 fluorescence, heparin fibrillization | Potency, µM (titrated, usually from 57.7 µM) | 280,000 compounds, 0.93% hits; further: nearly all actives have a fitted effect of over 55% in size
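Human tau K18 P301L (15 uM unlabeled, 0.24 uM Alexa 594-labeled) in 100 mM sodium acetate pH 7 with 20 uM heparin, 6 hr at 37 C. ThT 30 uM added, 1 hr ambient; Alexa 594 FP and total fluorescence read at 555/632 nm.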
Numbers stand for hits; [ ] = remark or other dose. Rows were chosen to be rich in hits. Some 2.7% of all compounds tested hit in one or more screens of this group. Unless noted, the call rests on the fitted dose curve; in most records, active means well fitted curve in the direction sought with a large enough effect; inconclusive means small, poorly fitted or top-dose-only effect, or another doubt; inactive means no such curve, though single readings can be large; an effect the other way counts as inactive or inconclusive.

Screening Cc1cc(N/N=C/c2ccc([N+](=O)[O-])o2)nc2ccccc12 returned Tau ThT inhib 1.6µM, Coupling enz inactive, Tau fibril FP inactive and Tau fluor cs inconclusive.
Screening S=C(Nc1ccccc1)Nc1ccc2cn[nH]c2c1 returned Tau ThT inhib 8.9µM, Coupling enz -39, Tau fibril FP inactive and Tau fluor cs inconclusive.
For COC(=O)/C=C1\SC(=Nc2ccc(OC)cc2)NC1=O the results were Tau ThT inhib inconclusive, Coupling enz inactive, Tau fibril FP inactive and Tau fluor cs inactive.
`CCc1ccc(OCC2c3cc(OC)c(OC)cc3CCN2C(=O)COc2ccccc2)cc1` (stereo not drawn) gave Tau ThT inhib inactive, Tau fibril FP inactive and Tau fluor cs inactive.
`CN(C)c1nc(NS(=O)(=O)c2ccc(Cl)cc2)nc(N(C)C)n1` gave Tau ThT inhib inactive, Coupling enz -32.4, Tau fibril FP inactive and Tau fluor cs inactive.
`Cc1cc(C)c(S(=O)(=O)N2CCN(C(=O)C(C)Cn3cncn3)CC2)c(C)c1` (stereo not drawn) gave Coupling enz inactive.
For CC(=O)Oc1c(Br)cc(N(C(C)=O)S(=O)(=O)c2ccccc2)c2ccccc12 the results were Coupling enz -45.
For O=C(CCNc1ccc(Cc2ccncc2)cc1)c1cccc([N+](=O)[O-])c1 the results were Tau ThT inhib inconclusive, Coupling enz inactive, Tau fibril FP inconclusive and Tau fluor cs 16µM[quencher].
`C=CC1=C2C=C(C3CC3)N(C3CCCCC3)C=C2C(=O)C(C)(OC(=O)c2ccco2)C1=O` (stereo not drawn) gave Tau ThT inhib inactive[11.5 µM], Coupling enz -43, Tau fibril FP inactive[11.6 µM] and Tau fluor cs inactive[11.6 µM].
`CN1CCN(/N=C/c2ccc(-c3ccc([N+](=O)[O-])cc3Cl)o2)CC1` gave Tau ThT inhib 11.2µM, Coupling enz inactive, Tau fibril FP inactive and Tau fluor cs inconclusive.
O=C(CSc1nc(-c2cccc(F)c2)[nH]c1-c1ccccc1)Nc1ccc2c(c1)OCCO2 was read as Tau ThT inhib inconclusive, Tau fibril FP inconclusive and Tau fluor cs 11µM[quencher].
Screening COc1ccccc1C(=O)NC(=S)N1CCc2ccccc21 returned Tau ThT inhib inactive, Coupling enz inactive, Tau fibril FP inactive and Tau fluor cs inactive.
For CC(C)c1ccc2c(c1)NC(c1ccc(F)cc1)=NC(c1cccs1)=N2 the results were Tau ThT inhib inconclusive, Tau fibril FP inactive and Tau fluor cs inconclusive.
COc1ccc(NC(=O)Nc2sc3nc4n(c(=O)c3c2C)CCC(C)CC4)cc1OC (stereo not drawn) was read as Tau ThT inhib inconclusive, Tau fibril FP inconclusive and Tau fluor cs 8.91µM[quencher].
O=c1c(-c2cccc(Cl)c2)nc2cncnc2n1Cc1ccccc1Cl was read as Coupling enz inactive.
Cc1ccc(/C=C/C(=O)Nc2ccncc2)o1 was read as Tau ThT inhib inconclusive, Coupling enz inactive, Tau fibril FP inactive and Tau fluor cs inactive.
Screening O=C(Nc1sc2c(c1C(=O)O)CCCC2)c1ccc(F)cc1 returned Coupling enz inactive.
CCNC(=O)COC(=O)COc1ccc(Cl)cc1C was read as Tau ThT inhib inactive, Coupling enz inactive, Tau fibril FP inactive and Tau fluor cs inactive.
For CCOC(=O)C(NC(=O)CC)(Nc1ccccc1)C(F)(F)F (stereo not drawn) the results were Tau ThT inhib inconclusive, Coupling enz inactive, Tau fibril FP inactive and Tau fluor cs inactive.
For CC(C)n1c(=O)[nH]c2ccccc21 the results were Tau ThT inhib inactive, Coupling enz inactive, Tau fibril FP inactive and Tau fluor cs inactive.
CC(=O)O[C@H]1C2=CO[C@H](C)[C@H]3[C@H]4C5=C([C@H](O)[C@H]6O[C@@H]6C5=O)[C@H](O[C@H]4C)[C@@]23C(=O)[C@H]2O[C@@H]21 was read as Tau ThT inhib inconclusive, Coupling enz inactive, Tau fibril FP inconclusive and Tau fluor cs inactive[11.6 µM].
Screening CCOc1ccc(N=C(C)C2=C(O)c3ccccc3C2=O)cc1 returned Coupling enz inactive, Tau fibril FP inactive and Tau fluor cs inconclusive.
`O=[N+]([O-])c1cccc(-c2ccc(C(=S)N3CCN(c4ccccc4)CC3)o2)c1` gave Tau ThT inhib 20µM, Coupling enz inactive, Tau fibril FP inconclusive and Tau fluor cs inconclusive.
For COc1ccc(NC(=S)Nc2ccc3snnc3c2)cc1 the results were Tau ThT inhib inactive, Coupling enz inactive, Tau fibril FP inactive and Tau fluor cs inactive.
For Nc1ccc2c(c1)OC1(CCCC1)O2 the results were Tau ThT inhib 12.6µM, Coupling enz inactive, Tau fibril FP inactive and Tau fluor cs inconclusive.
`Cc1cc(N)n2ncc(-c3cccc(Br)c3)c2n1` gave Tau ThT inhib inconclusive, Coupling enz inactive, Tau fibril FP inactive and Tau fluor cs 16µM[quencher].
`COc1ccc(/C=N/OCC(=O)N=Nc2c(O)[nH]c3ccc(Br)cc23)cc1OC` gave Tau ThT inhib 17.8µM, Coupling enz inactive, Tau fibril FP inconclusive and Tau fluor cs inconclusive.
S=C(c1ccc(-c2cccc(Cl)c2)o1)N1CCOCC1 was read as Tau ThT inhib 16µM, Coupling enz inactive, Tau fibril FP inactive and Tau fluor cs inconclusive.
Screening O=C(COc1ccc(F)cc1)Nc1ccc2c(c1)OCCO2 returned Coupling enz inactive.
Screening COc1ccc(S(=O)(=O)Nc2ccccc2C(F)(F)F)cc1 returned Tau ThT inhib inactive, Coupling enz inactive, Tau fibril FP inactive and Tau fluor cs inactive.
Screening Cc1ccc(C(=O)O)cc1-c1ccc(/C=C2/NC(=O)N(c3ccccc3)C2=O)o1 returned Tau ThT inhib 28µM, Coupling enz inactive, Tau fibril FP inactive and Tau fluor cs inactive.
COc1cc(NC(=O)Nn2cnnc2)cc(OC)c1OC was read as Coupling enz inactive.
CC(=O)c1ccc2c(c1)C1C=CCC1C(C(=O)O)N2 (stereo not drawn) was read as Tau ThT inhib inactive, Coupling enz inactive, Tau fibril FP inactive and Tau fluor cs inactive.
COc1ccc(Nc2c3c(nc4ccc(NC(=O)/C=C/c5cccc(OC)c5OC)cc24)CCCC3)cc1OC was read as Tau ThT inhib 14.1µM, Tau fibril FP inactive and Tau fluor cs inconclusive.
